Data as given in the supplement of paper PMC10849652.
The full data set covers some 8,800 targets. This sample favours those with a hit. About 0.5% of all pairs of compound and target were hits. A number with no mark means an inactive call.

Legend:
Experiment in all cases: log2 fold change, soluble protein after heating vs DMSO (PISA); higher = thermal stabilisation; K562 lysate, 10 uM; active = over 0.2 and 3.5 SD of the protein, either way, in both replicates (recomputed)
erlotinib = compound: C#Cc1cccc(Nc2ncnc3cc(OCCOC)c(OCCOC)cc23)c1 [erlotinib]
Method in brief: (§1)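 The values are log-two fold changes in thermal stability compared with solvent controls and come from duplicates. They were obtained by TMTpro 16plex LC-MS/MS, with channel sums equalised, on the supernatant after 21,000xg for 90 min. That supernatant came from crude K562 extract at 1 mg/mL protein treated with 10 μM compound for 30 min, heated for 3 min across 48°C-58°C, pooled and brought to 0.5% NP-40 at 4°C.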

[1] = compound: C/C(=N\NC(=O)C1=CC(=CC=C1)S(=O)(=O)N2CCOCC2)/C3=C(C=CC(=C3)Cl)O
Method in brief: as §1

[2] = compound: C1=CC(=CC=C1C2=NC3=C(N2)C=C(C=C3)C(=O)N)OC4=CC=C(C=C4)Cl
Method in brief: as §1

[3] = compound: C1=CC2=C(C=CC(=C2)/C=C\3/C(=O)NC(=NCC4=CC=CS4)S3)N=C1
Method in brief: as §1

[4] = compound: C1=CC2=NC=CN=C2C=C1/C=C/3\C(=O)NC(=O)S3
Method in brief: as §1

[5] = compound: C1=CC=C(C=C1)C2=NC(=C(N2)C3=CC=NC=C3)C4=CC(=C(C=C4)Cl)O
Method in brief: as §1

[6] = compound: C1=CC=C2C(=C1)C3=NNC4=CC=CC(=C43)C2=O
Method in brief: as §1

[7] = compound: C1CCN(C1)C(=O)NC2=CC=CC(=C2)NC3=NC=C(C(=N3)NCCC4=CN=CN4)Br
Method in brief: as §1

[8] = compound: C1CN(CCC1(CC2=CC=C(C=C2)Cl)N)C3=NC=NC4=C3C=CN4
Method in brief: as §1

IRAK-1-4 Inhibitor I = compound: C1COCCN1CCN2C3=CC=CC=C3N=C2NC(=O)C4=CC(=CC=C4)[N+](=O)[O-] [IRAK-1-4 Inhibitor I]
Method in brief: as §1

ibrutinib = compound: C=CC(=O)N1CCC[C@@H](n2nc(-c3ccc(Oc4ccccc4)cc3)c3c(N)ncnc32)C1 [ibrutinib]
Method in brief: as §1

[9] = compound: CC(=O)c1cnc2ccc(-c3cc(Cl)c(O)c(Cl)c3)nc2c1N[C@H]1CC[C@H](CN(C)C)CC1
Method in brief: as §1

ralimetinib = compound: CC(C)(C)Cn1c(N)nc2ccc(-c3[nH]c(C(C)(C)C)nc3-c3ccc(F)cc3)nc21 [ralimetinib]
Method in brief: as §1

[10] = compound: CC(C)(O)CC(=O)NCCn1ccc2ncnc(Nc3ccc(Oc4cccc(C(F)(F)F)c4)c(Cl)c3)c21
Method in brief: as §1

[11] = compound: CC(C)C1=C2N=C(C=C(N2N=C1)NCC3=CC=CC=C3)NCCCCCCN
Method in brief: as §1

[12] = compound: CC1=C(C(CC(=O)N1)C2=CC=C(C=C2)C(F)(F)F)C(=O)NC3=C(C=C4C(=C3)C=NN4)F
Method in brief: as §1

[13] = compound: CC1=C(C2=C(C=C1)C(=O)C3=CC=CC=C3N2CCCN)C
Method in brief: as §1

[14] = compound: CC1=C(C=C(C=C1)NC(=O)C2=CC(=CC=C2)C(C)(C)C#N)NC3=CC4=C(C=C3)N=CN(C4=O)C
Method in brief: as §1

[15] = compound: CC1=C(C=C(C=C1)NC(=O)C2=CC(=CC=C2)N(C)C)NC(=O)C3=CC=C(C=C3)O
Method in brief: as §1

[16] = compound: CC1=CC=C(C=C1)SC2=C3C=C(SC3=CN=C2)C(=O)N
Method in brief: as §1

UniProt Q8TEM1, sequence (Q8TEM1 whole entry, looked up): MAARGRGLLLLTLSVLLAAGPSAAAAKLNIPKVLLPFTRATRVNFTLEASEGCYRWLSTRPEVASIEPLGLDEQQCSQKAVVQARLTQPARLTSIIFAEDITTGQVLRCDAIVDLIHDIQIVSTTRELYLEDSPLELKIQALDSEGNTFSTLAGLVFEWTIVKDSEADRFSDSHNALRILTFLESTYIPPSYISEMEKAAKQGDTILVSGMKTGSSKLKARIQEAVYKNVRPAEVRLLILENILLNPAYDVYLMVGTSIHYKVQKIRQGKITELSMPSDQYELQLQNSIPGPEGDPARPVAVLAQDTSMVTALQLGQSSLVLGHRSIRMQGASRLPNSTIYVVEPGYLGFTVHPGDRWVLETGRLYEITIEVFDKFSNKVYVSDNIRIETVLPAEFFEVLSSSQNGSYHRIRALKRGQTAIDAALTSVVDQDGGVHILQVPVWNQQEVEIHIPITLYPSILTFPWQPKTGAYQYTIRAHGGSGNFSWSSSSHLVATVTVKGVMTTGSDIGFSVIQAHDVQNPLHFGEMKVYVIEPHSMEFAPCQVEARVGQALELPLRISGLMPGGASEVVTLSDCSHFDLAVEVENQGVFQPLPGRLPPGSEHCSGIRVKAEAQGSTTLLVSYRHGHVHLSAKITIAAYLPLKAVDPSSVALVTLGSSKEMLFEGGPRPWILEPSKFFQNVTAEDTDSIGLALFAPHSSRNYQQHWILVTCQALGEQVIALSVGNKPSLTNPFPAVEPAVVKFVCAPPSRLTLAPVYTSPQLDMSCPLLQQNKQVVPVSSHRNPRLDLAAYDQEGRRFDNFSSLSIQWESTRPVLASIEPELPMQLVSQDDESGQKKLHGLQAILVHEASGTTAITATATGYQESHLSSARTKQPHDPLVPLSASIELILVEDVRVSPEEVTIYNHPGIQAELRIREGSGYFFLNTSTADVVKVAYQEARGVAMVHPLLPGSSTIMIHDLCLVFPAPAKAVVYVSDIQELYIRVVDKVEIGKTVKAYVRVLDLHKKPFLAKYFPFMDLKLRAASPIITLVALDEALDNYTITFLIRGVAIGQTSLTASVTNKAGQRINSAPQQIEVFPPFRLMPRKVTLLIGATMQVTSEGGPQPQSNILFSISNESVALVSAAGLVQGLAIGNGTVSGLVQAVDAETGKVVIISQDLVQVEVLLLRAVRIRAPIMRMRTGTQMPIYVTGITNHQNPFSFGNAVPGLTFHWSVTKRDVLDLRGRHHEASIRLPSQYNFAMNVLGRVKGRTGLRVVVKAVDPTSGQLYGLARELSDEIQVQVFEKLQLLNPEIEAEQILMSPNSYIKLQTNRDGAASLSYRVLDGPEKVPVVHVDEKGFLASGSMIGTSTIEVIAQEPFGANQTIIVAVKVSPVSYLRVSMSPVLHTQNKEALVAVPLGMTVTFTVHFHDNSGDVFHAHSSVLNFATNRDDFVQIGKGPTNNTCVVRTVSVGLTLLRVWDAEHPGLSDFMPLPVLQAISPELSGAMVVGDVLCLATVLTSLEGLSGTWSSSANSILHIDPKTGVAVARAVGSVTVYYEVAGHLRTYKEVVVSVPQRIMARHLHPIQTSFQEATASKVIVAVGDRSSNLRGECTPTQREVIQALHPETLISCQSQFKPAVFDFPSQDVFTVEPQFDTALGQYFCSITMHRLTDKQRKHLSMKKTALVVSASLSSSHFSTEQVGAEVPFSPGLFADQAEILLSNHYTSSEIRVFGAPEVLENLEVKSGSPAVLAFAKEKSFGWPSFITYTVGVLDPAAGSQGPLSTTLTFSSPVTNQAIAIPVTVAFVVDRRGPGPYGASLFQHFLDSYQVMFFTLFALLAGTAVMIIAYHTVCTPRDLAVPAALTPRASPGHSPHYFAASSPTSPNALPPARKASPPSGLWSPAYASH
UniProt Q15021, sequence (Q15021 whole entry, looked up): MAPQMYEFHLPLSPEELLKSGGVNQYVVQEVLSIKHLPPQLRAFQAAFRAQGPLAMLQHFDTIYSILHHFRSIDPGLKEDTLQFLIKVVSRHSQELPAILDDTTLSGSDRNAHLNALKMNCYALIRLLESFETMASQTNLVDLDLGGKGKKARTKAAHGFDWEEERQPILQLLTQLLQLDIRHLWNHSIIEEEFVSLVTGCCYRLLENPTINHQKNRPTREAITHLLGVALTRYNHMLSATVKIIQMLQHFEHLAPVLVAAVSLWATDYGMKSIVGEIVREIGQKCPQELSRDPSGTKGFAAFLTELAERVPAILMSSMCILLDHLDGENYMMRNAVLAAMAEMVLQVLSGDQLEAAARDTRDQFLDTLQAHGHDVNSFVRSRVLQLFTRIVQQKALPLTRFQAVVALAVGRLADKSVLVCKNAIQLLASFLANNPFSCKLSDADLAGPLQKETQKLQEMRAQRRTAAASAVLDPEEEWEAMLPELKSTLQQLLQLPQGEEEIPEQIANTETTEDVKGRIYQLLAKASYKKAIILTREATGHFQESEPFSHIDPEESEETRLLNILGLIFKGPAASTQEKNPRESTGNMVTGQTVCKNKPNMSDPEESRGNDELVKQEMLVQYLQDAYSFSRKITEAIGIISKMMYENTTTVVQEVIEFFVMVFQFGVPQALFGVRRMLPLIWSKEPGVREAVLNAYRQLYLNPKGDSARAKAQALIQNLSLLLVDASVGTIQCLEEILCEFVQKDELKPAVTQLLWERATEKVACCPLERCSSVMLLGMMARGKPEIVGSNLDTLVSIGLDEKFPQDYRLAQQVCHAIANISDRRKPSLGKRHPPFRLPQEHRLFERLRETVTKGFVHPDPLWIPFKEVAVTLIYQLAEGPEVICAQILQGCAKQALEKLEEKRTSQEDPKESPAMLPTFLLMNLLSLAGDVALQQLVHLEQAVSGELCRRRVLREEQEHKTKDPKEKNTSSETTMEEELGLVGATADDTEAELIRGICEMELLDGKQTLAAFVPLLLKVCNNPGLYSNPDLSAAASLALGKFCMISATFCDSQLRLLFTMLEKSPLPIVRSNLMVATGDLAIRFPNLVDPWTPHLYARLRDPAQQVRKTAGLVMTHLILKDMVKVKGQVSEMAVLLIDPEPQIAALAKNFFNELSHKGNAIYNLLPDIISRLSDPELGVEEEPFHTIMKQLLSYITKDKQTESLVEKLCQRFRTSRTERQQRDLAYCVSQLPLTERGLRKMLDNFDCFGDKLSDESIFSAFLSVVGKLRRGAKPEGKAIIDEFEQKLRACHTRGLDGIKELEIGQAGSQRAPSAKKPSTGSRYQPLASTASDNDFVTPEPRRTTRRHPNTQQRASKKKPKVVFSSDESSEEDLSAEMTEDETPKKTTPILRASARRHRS
UniProt Q9BZD4, sequence (Q9BZD4 whole entry, looked up): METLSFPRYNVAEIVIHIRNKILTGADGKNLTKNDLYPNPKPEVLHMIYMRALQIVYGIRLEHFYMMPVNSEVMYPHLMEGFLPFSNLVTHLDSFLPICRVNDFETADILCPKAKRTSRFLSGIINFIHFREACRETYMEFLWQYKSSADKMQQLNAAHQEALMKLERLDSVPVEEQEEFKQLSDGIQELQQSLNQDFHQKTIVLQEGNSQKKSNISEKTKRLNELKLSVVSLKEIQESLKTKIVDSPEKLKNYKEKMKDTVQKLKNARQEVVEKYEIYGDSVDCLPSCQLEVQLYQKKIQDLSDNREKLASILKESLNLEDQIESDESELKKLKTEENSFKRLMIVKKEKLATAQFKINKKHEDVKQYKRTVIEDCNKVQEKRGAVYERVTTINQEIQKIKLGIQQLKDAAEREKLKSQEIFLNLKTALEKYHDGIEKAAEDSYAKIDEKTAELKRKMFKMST
UniProt P52701, sequence (P52701 whole entry, looked up): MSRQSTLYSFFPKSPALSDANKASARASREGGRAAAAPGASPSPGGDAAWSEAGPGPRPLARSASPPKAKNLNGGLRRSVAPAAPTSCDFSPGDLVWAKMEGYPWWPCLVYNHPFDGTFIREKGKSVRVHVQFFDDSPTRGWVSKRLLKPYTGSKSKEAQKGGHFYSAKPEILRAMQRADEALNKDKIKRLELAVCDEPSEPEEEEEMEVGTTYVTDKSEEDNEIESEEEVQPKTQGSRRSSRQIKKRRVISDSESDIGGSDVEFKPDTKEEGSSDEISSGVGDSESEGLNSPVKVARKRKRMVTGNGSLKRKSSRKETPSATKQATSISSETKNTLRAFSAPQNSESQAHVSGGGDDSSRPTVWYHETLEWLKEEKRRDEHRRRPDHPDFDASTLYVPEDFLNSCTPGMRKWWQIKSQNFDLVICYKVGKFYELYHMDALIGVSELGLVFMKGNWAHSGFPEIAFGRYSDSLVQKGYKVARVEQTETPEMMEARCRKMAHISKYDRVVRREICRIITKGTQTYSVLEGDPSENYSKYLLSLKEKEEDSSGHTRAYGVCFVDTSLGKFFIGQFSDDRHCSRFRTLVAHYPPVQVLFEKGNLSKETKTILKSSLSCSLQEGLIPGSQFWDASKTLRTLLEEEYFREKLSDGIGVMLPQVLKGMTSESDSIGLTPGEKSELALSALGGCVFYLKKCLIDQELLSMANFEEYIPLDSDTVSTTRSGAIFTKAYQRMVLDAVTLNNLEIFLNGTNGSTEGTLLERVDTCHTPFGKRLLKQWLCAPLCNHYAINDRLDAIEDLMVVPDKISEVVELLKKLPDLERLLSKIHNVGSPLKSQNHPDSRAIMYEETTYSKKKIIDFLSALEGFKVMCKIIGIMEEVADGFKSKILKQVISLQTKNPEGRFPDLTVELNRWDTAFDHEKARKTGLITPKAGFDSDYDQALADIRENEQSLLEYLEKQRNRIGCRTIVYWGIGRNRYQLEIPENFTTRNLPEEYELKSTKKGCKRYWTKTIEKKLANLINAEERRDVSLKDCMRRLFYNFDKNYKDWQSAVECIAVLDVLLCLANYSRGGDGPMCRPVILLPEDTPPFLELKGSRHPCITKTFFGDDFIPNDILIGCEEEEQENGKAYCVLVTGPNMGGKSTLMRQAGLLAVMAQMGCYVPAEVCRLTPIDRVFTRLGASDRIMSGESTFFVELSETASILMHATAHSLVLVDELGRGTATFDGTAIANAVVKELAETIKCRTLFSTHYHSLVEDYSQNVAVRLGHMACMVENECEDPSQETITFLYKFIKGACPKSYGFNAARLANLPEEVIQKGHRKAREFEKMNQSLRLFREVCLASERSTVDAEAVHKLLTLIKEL

Target | log2 fold change (erlotinib) | log2 fold change [1] | log2 fold change [2] | log2 fold change [3] | log2 fold change [4] | log2 fold change [5] | log2 fold change [6] | log2 fold change [7] | log2 fold change [8] | log2 fold change (IRAK-1-4 Inhibitor I) | log2 fold change (ibrutinib) | log2 fold change [9] | log2 fold change (ralimetinib) | log2 fold change [10] | log2 fold change [11] | log2 fold change [12] | log2 fold change [13] | log2 fold change [14] | log2 fold change [15] | log2 fold change [16]
NAA30 (UniProt Q147X3) | 0.015 | -0.027 | 0.061 | 0.026 | -0.007 | -0.046 | -0.038 | -0.088 | -0.031 | 0.085 | 0.013 | -0.017 | 0.057 | -0.037 | -0.018 | 0.084 | -0.024 | -0.045 | 0.004 | 0.046
MYCBP (UniProt Q99417) | 0.007 | -0.001 | 0.011 | 0.007 | 0 | 0.019 | 0 | 0.024 | 0.076 | 0.04 | 0.188 | -0.009 | 0.021 | -0.04 | 0.002 | -0.007 | -0.017 | 0.032 | -0.002 | -0.009
NT5DC2 isoform 2 (UniProt Q9H857) | 0.027 | 0.008 | 0.068 | 0.03 | 0.505 (active) | -0.059 | 0.04 | -0.015 | 0.036 | 0.002 | 0 | -0.066 | -0.015 | -0.026 | 0 | -0.002 | -0.015 | 0.008 | 0.04 | -0.025
PARD3 (UniProt Q8TEW0) | 0.1 | -0.288 | 0.051 | -0.146 | -0.029 | 0.021 | 0.007 | 0.067 | 0.017 | 0.028 | 0.026 | 0.134 | -0.017 | -0.011 | 0.001 | 0.011 | 0.006 | 0.116 | 0.01 | -0.068
NUP210 (UniProt Q8TEM1) | -0.018 | -0.019 | -0.049 | 0.036 | -0.004 | -0.046 | -0.157 | -0.008 | -0.001 | -0.009 | -0.029 | -0.01 | -0.011 | -0.075 | -0.005 | 0.024 | -0.017 | -0.005 | -0.027 | -0.012
MSH6 (UniProt P52701) | 0.011 | 0.03 | -0.023 | 0.031 | 0.041 | 0.008 | -0.025 | 0 | -0.014 | -0.008 | 0.001 | 0.022 | 0.024 | 0.003 | 0.027 | -0.01 | -0.01 | -0.002 | 0.057 | 0.003
NCAPD2 (UniProt Q15021) | 0.011 | 0.011 | -0.005 | 0.032 | -0.009 | -0.016 | -0.025 | -0.007 | -0.005 | -0.001 | -0.019 | -0.019 | 0.03 | -0.012 | -0.031 | 0.022 | -0.003 | 0.016 | 0.036 | -0.005
NIT2 (UniProt Q9NQR4) | -0.048 | 0.001 | 0.014 | 0.009 | 0.007 | -0.03 | 0.032 | -0.006 | 0.015 | 0.067 | 0.026 | 0.014 | -0.038 | -0.041 | 0.014 | 0.017 | 0.014 | 0.017 | 0.019 | 0
NUF2 (UniProt Q9BZD4) | 0.009 | 0.006 | -0.012 | 0.03 | -0.002 | -0.047 | -0.047 | -0.039 | -0.004 | -0.039 | -0.052 | -0.051 | 0.03 | 0.015 | -0.001 | 0.018 | 0.027 | -0.011 | 0.044 | 0.009
ORC2 (UniProt Q13416) | -0.004 | -0.006 | -0.006 | 0.009 | 0.015 | 0.006 | -0.022 | 0 | -0.024 | -0.034 | 0.012 | -0.011 | 0.044 | 0.032 | -0.014 | 0.016 | -0.089 | -0.005 | -0.014 | 0.021
NUB1 (UniProt Q9Y5A7) | 0.049 | 0.055 | -0.003 | -0.015 | 0.002 | 0.054 | 0.023 | -0.022 | -0.023 | -0.02 | -0.001 | 0.022 | -0.003 | 0.018 | -0.027 | 0.014 | -0.009 | -0.028 | 0.008 | 0.02
OGT (UniProt O15294) | 0.021 | 0.053 | 0.01 | -0.008 | 0.008 | 0.024 | -0.021 | -0.006 | 0.02 | -0.017 | -0.035 | -0.024 | 0.021 | 0.023 | -0.007 | -0.009 | -0.026 | -0.014 | 0.032 | -0.005
MRPL51 (UniProt Q4U2R6) | -0.067 | -0.05 | -0.027 | 0.08 | -0.036 | -0.039 | 0.036 | -0.006 | -0.09 | 0.001 | 0.02 | -0.005 | 0.048 | 0.011 | -0.038 | 0.066 | 0.006 | -0.062 | 0.051 | 0.017
NDUFS1 isoform 2 (UniProt P28331) | -0.006 | 0.033 | -0.045 | 0.025 | 0.027 | -0.033 | -0.027 | -0.052 | 0.006 | 0.006 | -0.022 | -0.009 | 0.014 | -0.049 | -0.041 | 0.01 | 0.007 | -0.045 | 0.005 | 0.005
NUMB (UniProt P49757) | -0.029 | 0.01 | 0.044 | -0.052 | -0.009 | -0.009 | -0.029 | -0.107 | -0.043 | 0.022 | 0.03 | 0.005 | 0.021 | -0.055 | 0.003 | -0.007 | -0.015 | 0.081 | 0.004 | -0.005
NEK9 (UniProt Q8TD19) | -0.008 | 0.038 | -0.028 | -0.022 | -0.021 | -0.013 | 0.154 | 0.083 | -0.009 | 0.142 | 0.005 | 0.027 | 0.055 | 0 | 0.01 | 0.006 | -0.01 | 0.012 | 0.009 | 0.016
